Bioassay records (PubChem BioAssay)
LYPLA2 inh: LYPLA2 inhibitors, primary screen, counter-screen for PME1 inhibitor project, biochemical, fluorescence polarization, FP-Rh probe ABPP; recombinant LYPLA2; inhibition, % at 5.9 µM; 320,000 compounds, 0.38% hits; AID 2177, 2009;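 active = inhibition above the screen-wide mean plus 3 SD, limit set per campaign, cut at about 26% in these data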;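 also: 0% = LYPLA2 with DMSO and 100% = wells lacking LYPLA2 enzyme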
Fam108B inh: mouse Fam108B serine hydrolase inhibitors, primary screen, counter-screen for RBBP9 inhibitor project, biochemical, fluorescence polarization; 300,000 compounds, 0.33% hits; inhibition, % at 9.51 µM; AID 1947, 2009; recombinant Fam108B, FP-Rh probe fluorescence polarization;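 active = inhibition above the screen mean inhibition plus 3 SD, computed separately per campaign, cut at about 18% in these data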;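 also: inhibitors lower polarization as less probe binds the enzyme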
PME-1 inh: PME-1 inhibitors via competitive probe labeling, primary screen, biochemical, fluorescence polarization, FP-Rh probe, HTS | 320,000 compounds, 0.53% hits | inhibition, % at 5.9 µM | recombinant PME-1 | AID 2130, 2009;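 active = inhibition above the campaign mean of all compounds plus 3 SD, cut at about 26% in these data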;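 also: competitive labeling of PME-1 active site by serine hydrolase directed probe; 0% = PME-1 with DMSO and 100% = wells lacking PME-1 enzyme; inhibitors block probe labeling so polarization falls and inhibition rises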
LYPLA1 counter: LYPLA1 inhibitors, primary screen, counter-screen for PME1 inhibitor project, biochemical, fluorescence polarization, FP-Rh probe ABPP | recombinant LYPLA1 | Acyl-protein thioesterase 1 (Homo sapiens), O75608 | 320,000 compounds, 0.16% hits | inhibition, % at 5.9 µM | AID 2174, 2009;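 active = inhibition above the mean of all tested compounds plus 3 SD, set per campaign, cut at about 14% in these data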;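 also: inhibitors block serine hydrolase probe labeling of LYPLA1 so polarization falls; 0% = enzyme with DMSO and 100% = wells lacking LYPLA1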
PREPL inh: PREPL enzyme inhibitors, primary screen, biochemical, fluorescence polarization; recombinant PREPL, fluorescence polarization activity-based probe; 320,000 compounds, 0.68% hits; inhibition, % at 5.96 µM; AID 2751, 2010; in the data active = inhibition above about 43%;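 also: 0% = enzyme with DMSO and 100% = wells lacking enzyme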
Target sequence (Q4J6C6 whole entry, looked up): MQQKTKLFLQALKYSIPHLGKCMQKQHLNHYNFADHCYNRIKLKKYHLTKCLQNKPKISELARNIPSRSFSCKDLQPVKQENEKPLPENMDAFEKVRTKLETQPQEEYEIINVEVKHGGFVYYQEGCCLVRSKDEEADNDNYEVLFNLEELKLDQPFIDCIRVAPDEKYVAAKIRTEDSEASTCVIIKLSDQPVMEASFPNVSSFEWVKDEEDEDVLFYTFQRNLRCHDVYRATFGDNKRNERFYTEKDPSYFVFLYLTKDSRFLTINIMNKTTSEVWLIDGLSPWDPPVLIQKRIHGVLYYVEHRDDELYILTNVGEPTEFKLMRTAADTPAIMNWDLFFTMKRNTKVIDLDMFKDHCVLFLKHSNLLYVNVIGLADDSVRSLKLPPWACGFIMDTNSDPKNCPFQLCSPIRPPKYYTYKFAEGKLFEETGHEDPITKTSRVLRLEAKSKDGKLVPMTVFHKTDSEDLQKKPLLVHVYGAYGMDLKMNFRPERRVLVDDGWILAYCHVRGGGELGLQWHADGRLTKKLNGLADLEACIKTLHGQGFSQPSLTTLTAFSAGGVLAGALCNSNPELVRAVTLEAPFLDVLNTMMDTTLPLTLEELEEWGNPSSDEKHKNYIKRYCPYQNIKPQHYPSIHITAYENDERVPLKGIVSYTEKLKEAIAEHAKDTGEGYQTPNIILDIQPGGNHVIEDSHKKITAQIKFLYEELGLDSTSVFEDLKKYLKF
MEX-5 binding: MEX-5 zinc finger RNA-binding disruptors – biochemical, C. elegans, fluorescence polarization, MLPCN library, primary screen. activity score (negative = inhibition of binding), % at 10 µM. MEX-5/FITC-TCR2 RNA binding; hits give low values. 300,000 compounds, 0.38% hits;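 active = inhibition past about -25% in most replicates, and total fluorescence under double the plate's negative control median, limit read from the data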;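 also: 0% = DMSO and -100% = 5 µM competing unlabeled TCR2 RNA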
* marks the source's active call; other numbers are inactive results; · = not tested or not shown. An excerpt weighted towards active compounds, which were near 1.6% of everything screened.

SMILES | LYPLA2 inh | Fam108B inh | PME-1 inh | LYPLA1 counter | PREPL inh | MEX-5 binding
Cc1ccc(C(=O)COC(=O)c2cccc(NC(=O)c3ccc([N+](=O)[O-])cc3[N+](=O)[O-])c2)cc1 | 24 | 12 | 32* | -19 | 13 | 0
NS(=O)(=O)c1ccc(N=Nc2c(=O)[nH]n3c(=O)c4c([nH]c23)CCCC4)cc1 | -6 | 7 | 7 | -1 | 7 | -83*
COC(=O)CCC(=O)OC1(C)C(=O)C=C2C=C(C3CC3)OC=C2C1=O (stereo not drawn) | 11 | 3 | 4 | 10 | 5 | -42*
CCC(C)(C)C1CCc2c(sc(NC(=O)c3ccccc3C(=O)O)c2C#N)C1 (stereo not drawn) | 4 | -2 | 27* | 2 | 13 | -6
Nc1[nH]n(-c2ccccc2)c(=O)c1N=Nc1ccc2c(c1)OCCO2 | 6 | 11 | 43* | 0 | 27 | 2
CC1(C)CC(NS(=O)(=O)c2ccc(S(N)(=O)=O)cc2)CC(C)(C)N1 | 9 | 1 | -5 | 1 | -6 | -8
CC(C)Cn1c(/C=N/Nc2nc3ccccc3[nH]2)nc2ccccc21 | · | · | · | · | · | 7
COc1cccc(CCNC(=O)c2ccc(C#N)cc2)c1 | 10 | 0 | 2 | -1 | 4 | 2
COc1ccccc1NC(=O)Cn1cnc2sc(C(=O)Nc3ccc(OC)c(OC)c3)c(C)c2c1=O | 20 | -5 | 0 | -4 | -3 | 0
Cc1cccc(-n2c3nc(=O)[nH]c(=O)c-3cc3cc([N+](=O)[O-])ccc32)c1 | -1 | 13 | 31* | 0 | 3 | 1
C#CCOCCOCCOCCNc1nc(N2CCN(C(=O)CCCCCCCCCCNC(=O)[C@H](CCCCN)n3cc(C[C@@H](C)CC)nn3)CC2)nc(N2CCN(C(=O)CCCCCCCCCCNC(=O)[C@H](CCCCN)n3cc(C[C@@H](C)CC)nn3)CC2)n1 | -13 | -5 | -9 | -10 | 46* | 22
Cc1ccc(C)c(S(=O)(=O)N2CCN(C(=O)[C@@H](NC(=O)c3ccc(F)cc3)C(C)C)CC2)c1 | -5 | · | 4 | -1 | 0 | ·
COc1ccc(-c2nn(-c3ccccc3)cc2/C=C2/SC(=S)N(Cc3ccco3)C2=O)c(C)c1 | 2 | 0 | -4 | -2 | 0 | -1
N#C/C(=C\c1ccc(O)c(O)c1)C(=O)Nc1cccc2ncccc12 | -9 | 13 | 28* | -14 | 29 | 6
O=C(NCC(c1ccco1)N1CCCC1)c1cccc(S(=O)(=O)Nc2ccc(F)cc2)c1 (stereo not drawn) | -7 | · | -7 | -3 | 0 | ·
COc1nccnc1NS(=O)(=O)c1ccc(NC(=S)NC(=O)c2ccc(F)c(F)c2)cc1 | 4 | 1 | 5 | 1 | 5 | 1
COc1cc([N+](=O)[O-])cc(/C=N/NC(=O)CC#N)c1O | · | · | · | · | · | -32*
Cc1cccc(C)c1NC(=O)/C(C#N)=C/c1ccsc1 | -5 | 2 | -6 | -8 | 10 | -1
CCN(CC)C(=S)Sc1c(-c2ccccc2)c2cc(Cl)ccc2[nH]c1=O | -3 | 9 | 35* | -3 | 6 | 0
N#Cc1c(N)sc2c1CCCCCC2 | 2 | 2 | 7 | 0 | 12 | 0
Nc1ccc(S(=O)(=O)NNC(=O)C(=O)NNc2ccccn2)cc1 | -2 | 0 | 7 | 1 | 2 | -30*
COc1ccc(/C=N/N=C/c2ccc(OC)c(O)c2)cc1O | -3 | 3 | 6 | -2 | 6 | 2
Cc1cc(C)c2[nH]c(O)c(N=Nc3ccc(C(=O)O)cc3)c2c1 | 2 | 0 | 5 | 3 | 0 | -1
O=C1c2c(O)cc(O)cc2O[C@H](c2ccc(O)c(O)c2)[C@H]1O | 36* | 2 | -2 | -2 | -2 | 18
Cc1ccc(CNC(=O)c2c(-c3ccccc3Cl)noc2C)cc1 | 2 | -2 | -3 | -4 | -4 | 0
SMILES | LYPLA2 inh | Fam108B inh | PME-1 inh | LYPLA1 counter | PREPL inh | MEX-5 binding
Oc1c(C=Nc2cccc3cccnc23)sc2ccccc12 | 6 | 11 | 21 | 0 | 45* | 4
COc1ccc(-n2c(O)c(/C=N/NS(=O)(=O)c3cc(C)ccc3C)c3ccccc3c2=O)cc1OC | -53 | -55 | -58 | -35 | -23 | -31*
CC(=O)Nc1ccc(NC(=O)CCC(=O)OCC(=O)c2cccc([N+](=O)[O-])c2)cc1 | -4 | 4 | 0 | -3 | -5 | 2
CC1(C)CCC(=O)N2CC[C@H]3C[C@H](OC(=O)Nc4ccc(Br)cc4)C[C@@H]1[C@H]32 | -4 | -4 | -1 | -2 | 12 | 2
N=c1c(S(=O)(=O)c2ccc(Cl)cc2)cc2c(=O)n3ccccc3nc2n1C1CCCC1 | 8 | -6 | 4 | 1 | -2 | -35*
CCOC(=O)c1cnc(SC)nc1Oc1cccc(NC(=O)c2ccc(C)cc2)c1 | -3 | -6 | -5 | -2 | 4 | 2
CCn1c(SCC(=O)Nc2ccc(OC)c(OC)c2)nc2c(c1=O)SCC2 | 9 | 3 | 5 | 2 | 2 | -1
COc1ccc(/C=c2\sc3nc(-c4ccccc4OC)nn3c2=O)c(OC)c1 | 1 | -3 | -2 | 2 | -3 | -33*
COC(=O)c1ccccc1NCc1cc(=O)oc2cc(O)c(O)cc12 | 4 | 3 | -8 | -5 | 16 | -28*
C[C@H]1COC2=C1C(=O)C(=O)c1c2ccc2c1CCCC2(C)C | 48* | 10 | 11 | 5 | 20 | 1
O=c1c2ccccc2nc(/C=C/c2c[nH]c3ccccc23)n1CCO | 6 | 4 | 47* | -2 | 17 | -2
O=C(CNS(=O)(=O)c1ccc([N+](=O)[O-])cc1)N/N=C/c1ccc(O)cc1O | 1 | 2 | -4 | 0 | 7 | -57*
COc1cccc(N=Nc2c(=O)[nH]n3c(=O)c4c([nH]c23)CCC4)c1 | -3 | 5 | 36* | 3 | 4 | -4
COc1ccc(N2CC(C(=O)OCC(=O)c3ccc(C)cc3)CC2=O)cc1 (stereo not drawn) | 2 | -1 | -4 | 2 | -3 | 0
O=C1CN(C(=O)c2cc3ccccc3oc2=O)C(c2ccccc2)c2cc(F)ccc2N1 (stereo not drawn) | 11 | 1 | 34* | -1 | -3 | -4
CN(C)c1ccc(N=Cc2nc(-c3ccccc3)oc2O)cc1 | 12 | 7 | 1 | 3 | 18 | -64*
O=[N+]([O-])CC(=Nc1ccc(Cl)cc1)N/N=C\c1oc(O)c2ccccc12 | 5 | 8 | 52* | 2 | 9 | -5
Cc1ccc(S(=O)(=O)N2N=C3CCCCC3C2(O)C(F)(F)F)cc1 (stereo not drawn) | 0 | 6 | -11 | -6 | 14 | 0
COCCn1c(=N)c(S(=O)(=O)c2ccc(Br)cc2)cc2c(=O)n3ccccc3nc21 | 4 | -4 | -1 | 1 | 0 | -45*
COc1ccccc1-c1cc(C(=O)O)c2c(=O)n(C)c(=O)n(Cc3ccccc3)c2n1 | -2 | 4 | 2 | 0 | -12 | -3
COc1ccccc1NC(=O)c1sc2nc(-c3ccco3)ccc2c1N | -6 | 10 | 70* | -10 | 8 | -1
